Measurements taken from the supplement of paper PMC6555819.

System: THRa homodimer (NR concentration 90 nM)
Assay: PBM binding z-score (relative to random genomic background probes); higher = stronger binding; sequences stand for … in GC…GCGATTGACAGCGTAGAATGAAGG
Outline: (§1)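 Antibodies against each partner of ligand-free nuclear receptor dimers (one per run) detected binding on custom Agilent 4×180K protein-binding microarrays after 1 h incubation. The double-stranded probes had 34-nt variable regions carrying direct-repeat seeds, single-nucleotide variants, half-site ablations and random human genomic background sequences. Binding z-scores, from regression-normalized fluorescence, use the random background probes as reference.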

First: CCTACAGGGTCAGCTAGGCCAGAGTAGGGACGGC
Second: GTATCAAGGTGAATAGGTCGTTGATGAGTAGGCG
The PBM binding z-score of the first is lower: 0.663 for the first, 0.898 for the second.

Going from TATACAGGGTCAAAGGCCGGAGTACGAATGTCGA to CCTCGGAGGACAGAACGTCAGAGCTGTCCGCTTT, the PBM binding z-score falls from 0.872 to -0.473.

Compared with ATCTCTAGGTAAGACCCAGTTCAGTGAAGAACGC, ACTTACGGGTCAACGAGGGTATAGCACGCGTATA is lower in PBM binding z-score: 0.878 for the first, -0.0304 for the second.

First: TAGCGTAGGTCAGATCGGGCCAGTATACGCTATA
Second: GCTTACGGGTAAAAGGTTATAGCATGAATAGAAT
The PBM binding z-score of the first is lower: -1.02 for the first, -0.0699 for the second.

First: TCTATTAGTTGACGGGCAACCGACGAGTCCGTTT
Second: CCCAGCAGGCCAGGGTCACTCAAGCATTTCGCTT
The PBM binding z-score of the first is lower: -0.348 for the first, 1.3 for the second.

First: CGTCCCAGGTCAGAGAGGTCAGTGAATGCCGAGT
Second: ACTAGCAAGCCAAGGGTCACTCAAGATTAGTCCG
The PBM binding z-score of the first is higher: 2.92 for the first, 0.0458 for the second.

First: CAGACTGGGGCATAAGGTTACCATAAGCCAGCCC
Second: AGAACGAGGGCTATGAGTTGATAGCACGGGTGGC
The PBM binding z-score of the first is higher: 1.04 for the first, -0.913 for the second.

Compared with GCTTGTAGATCAAGGTTAAGATAGACTAAGCTAA, CCTAGCAGGCCAGGGTCACTCAAGCATTTCGCTT is higher in PBM binding z-score: -0.344 for the first, 1.2 for the second.

First: ATCTCTAGGCAAAAGTTCAGTGAATCCCGAGGAT
Second: ATCTCTAGGTAAAGATAGTTCAGAGAATGCAAAT
The PBM binding z-score of the first is lower: -0.181 for the first, 0.0734 for the second.

Going from CAAACTAGGTCACGGAAGGTCAAAGTCGAATGAC to ATATGTAGGTTACGGGTCATTCAGGTTGGTTCGC, the PBM binding z-score falls from 2.79 to 1.49.

Compared with ATCTCTAGCTAACAAGTTCAGTGAAAGAGAGGAC, ACAGACAGGTGAGTTAAGGTAACTCAGCTGGACG is higher in PBM binding z-score: 0.651 for the first, 1.8 for the second.

First: CAAACTAGTTCAAAGGTCAAAGTCGAGCCAACCA
Second: ACTTACGGGTCAACGAGCTTATAGCACGCGTATA
The PBM binding z-score of the first is higher: 1.06 for the first, 0.0469 for the second.

Going from CCGACTGGGGCATAAGGTTAGCATAAGCCAGCCC to CCGACTGGGGCATAAGGTTACCATGAGCCAGCCC, the PBM binding z-score rises from 0.298 to 1.17.

Going from ATATGTAGATTATCGGGTCATTCAGTTTGCGCAT to GATACAGGGTCAAGGCCCGAGTACGCGTATTGAT, the PBM binding z-score falls from 2.5 to 0.807.

Going from ACTAGGAGGCCAAGTTTGGGTCACTCAAACAAAG to GCTCGGAGGACAACGTCAGAGCTTTGTCCGTAGA, the PBM binding z-score falls from 1 to -0.468.

Compared with TTAGCAAGGTGAAAGGTCGTTGATGCACGCCTTG, ATCGAAATGTCGACGAGGTGAGTATACACCGTTT is higher in PBM binding z-score: 0.254 for the first, 0.345 for the second.

Going from CGTCCAAGGTGAGAGAGGTCAGTGAATGCCGAGT to CCTGCTAGGTCAATCGTCAGCTAAAGCAGCTCGC, the PBM binding z-score falls from 1.95 to 0.36.

Going from GCTTGTAGGTCAAGGTTAAGAAAGACTAAGCTAA to TCTGCTAGGTGAACGATGGTCAGCTAATCTGCTA, the PBM binding z-score falls from 0.735 to -0.885.

Going from CGAACTAGGTCATTGACTGGACAGTGAATAGTAA to TCCTATAGGTAAAGGTGAAAGTCGAACGATATGA, the PBM binding z-score falls from 0.595 to -0.248.

First: CCAGACAGGTGGGAAGGTAACTCAGCCTCGATTA
Second: CCTACTGGGCCATTCAGAGGTCATAGATCATATG
The PBM binding z-score of the first is lower: 0.393 for the first, 1.4 for the second.

System: VDR homodimer (NR concentration 270 nM)
Assay: as above
Outline: as §1

Compared with CCTACAGGGTCAGCTAGGCCAGAGTAGGGACGGC, GTATCAAGGTGAATAGGTCGTTGATGAGTAGGCG is lower in PBM binding z-score: 0.899 for the first, 0.555 for the second.

Compared with TATACAGGGTCAAAGGCCGGAGTACGAATGTCGA, CCTCGGAGGACAGAACGTCAGAGCTGTCCGCTTT is lower in PBM binding z-score: 3.02 for the first, -0.816 for the second.

Going from ATCTCTAGGTAAGACCCAGTTCAGTGAAGAACGC to ACTTACGGGTCAACGAGGGTATAGCACGCGTATA, the PBM binding z-score rises from 1.3 to 2.67.

Compared with TAGCGTAGGTCAGATCGGGCCAGTATACGCTATA, GCTTACGGGTAAAAGGTTATAGCATGAATAGAAT is higher in PBM binding z-score: -0.553 for the first, 0.48 for the second.

Compared with TCTATTAGTTGACGGGCAACCGACGAGTCCGTTT, CCCAGCAGGCCAGGGTCACTCAAGCATTTCGCTT is higher in PBM binding z-score: 0.718 for the first, 1.55 for the second.

Compared with CGTCCCAGGTCAGAGAGGTCAGTGAATGCCGAGT, ACTAGCAAGCCAAGGGTCACTCAAGATTAGTCCG is lower in PBM binding z-score: 4.31 for the first, 1.08 for the second.

Going from CAGACTGGGGCATAAGGTTACCATAAGCCAGCCC to AGAACGAGGGCTATGAGTTGATAGCACGGGTGGC, the PBM binding z-score falls from -0.0112 to -0.036.

Compared with GCTTGTAGATCAAGGTTAAGATAGACTAAGCTAA, CCTAGCAGGCCAGGGTCACTCAAGCATTTCGCTT is higher in PBM binding z-score: -0.108 for the first, 1.25 for the second.

Compared with ATCTCTAGGCAAAAGTTCAGTGAATCCCGAGGAT, ATCTCTAGGTAAAGATAGTTCAGAGAATGCAAAT is lower in PBM binding z-score: 0.923 for the first, 0.51 for the second.

Going from CAAACTAGGTCACGGAAGGTCAAAGTCGAATGAC to ATATGTAGGTTACGGGTCATTCAGGTTGGTTCGC, the PBM binding z-score falls from 3.53 to 3.37.

Compared with ATCTCTAGCTAACAAGTTCAGTGAAAGAGAGGAC, ACAGACAGGTGAGTTAAGGTAACTCAGCTGGACG is lower in PBM binding z-score: 2.47 for the first, -0.547 for the second.

Compared with CAAACTAGTTCAAAGGTCAAAGTCGAGCCAACCA, ACTTACGGGTCAACGAGCTTATAGCACGCGTATA is lower in PBM binding z-score: 3.89 for the first, 0.846 for the second.

Going from CCGACTGGGGCATAAGGTTAGCATAAGCCAGCCC to CCGACTGGGGCATAAGGTTACCATGAGCCAGCCC, the PBM binding z-score rises from -0.543 to -0.247.

Going from ATATGTAGATTATCGGGTCATTCAGTTTGCGCAT to GATACAGGGTCAAGGCCCGAGTACGCGTATTGAT, the PBM binding z-score falls from 4.05 to 2.35.

Compared with ACTAGGAGGCCAAGTTTGGGTCACTCAAACAAAG, GCTCGGAGGACAACGTCAGAGCTTTGTCCGTAGA is lower in PBM binding z-score: 0.935 for the first, -0.803 for the second.

Compared with TTAGCAAGGTGAAAGGTCGTTGATGCACGCCTTG, ATCGAAATGTCGACGAGGTGAGTATACACCGTTT is lower in PBM binding z-score: 1.18 for the first, -0.13 for the second.

First: CGTCCAAGGTGAGAGAGGTCAGTGAATGCCGAGT
Second: CCTGCTAGGTCAATCGTCAGCTAAAGCAGCTCGC
The PBM binding z-score of the first is higher: 3.07 for the first, -0.0155 for the second.

Compared with GCTTGTAGGTCAAGGTTAAGAAAGACTAAGCTAA, TCTGCTAGGTGAACGATGGTCAGCTAATCTGCTA is lower in PBM binding z-score: 0.622 for the first, -0.782 for the second.

First: CGAACTAGGTCATTGACTGGACAGTGAATAGTAA
Second: TCCTATAGGTAAAGGTGAAAGTCGAACGATATGA
The PBM binding z-score of the first is higher: 0.943 for the first, 0.13 for the second.

Compared with CCAGACAGGTGGGAAGGTAACTCAGCCTCGATTA, CCTACTGGGCCATTCAGAGGTCATAGATCATATG is higher in PBM binding z-score: -0.38 for the first, 2.6 for the second.
